Reference: the supplement of paper PMC8728848
Shown is part of a subset that was picked to be rich in the strongest signals.

Experiments:
Assay in all cases: glycan array binding signal (z-score within array); higher = stronger binding
[1] = system: Gal(b1-4)GlcNAc(b1-3)Gal(b1-4)GlcNAc(b1-2)Man(a1-3)[Gal(b1-4)GlcNAc(b1-3)Gal(b1-4)GlcNAc(b1-2)Man(a1-6)]Man(b1-4)GlcNAc(b1-4)GlcNAc; settings: glycan notation: IUPAC condensed, linker removed
How it was run: (§1)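 Columns mapping to the same glycan were averaged after glycan names were converted to IUPAC-condensed notation. The data come from 3228 arrays in the Consortium for Functional Glycomics database, limited to those with an available protein sequence. Binding is reported as a within-array Z-score averaged across arrays of one protein sequence and across linkers.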

[2] = system: Gal(b1-4)GlcNAc(b1-3)Gal(b1-4)GlcNAc(b1-2)[Gal(b1-4)GlcNAc(b1-3)Gal(b1-4)GlcNAc(b1-6)]Man(a1-6)[Gal(b1-4)GlcNAc(b1-3)Gal(b1-4)GlcNAc(b1-2)Man(a1-3)]Man(b1-4)GlcNAc(b1-4)[Fuc(a1-6)]GlcNAc; settings: glycan notation: IUPAC condensed, linker removed
How it was run: as §1

[3] = system: Gal(b1-4)GlcNAc(b1-3)Gal(b1-4)GlcNAc(b1-3)Gal(b1-4)GlcNAc(b1-2)[Gal(b1-4)GlcNAc(b1-3)Gal(b1-4)GlcNAc(b1-3)Gal(b1-4)GlcNAc(b1-6)]Man(a1-6)[Gal(b1-4)GlcNAc(b1-3)Gal(b1-4)GlcNAc(b1-3)Gal(b1-4)GlcNAc(b1-2)Man(a1-3)]Man(b1-4)GlcNAc(b1-4)[Fuc(a1-6)]GlcNAc; settings: glycan notation: IUPAC condensed, linker removed
How it was run: as §1

[4] = system: Gal(b1-4)GlcNAc(b1-3)Gal(b1-4)GlcNAc; settings: glycan notation: IUPAC condensed, linker removed
How it was run: as §1

[5] = system: Gal(b1-4)GlcNAc(b1-2)Man(a1-3)[Gal(b1-4)GlcNAc(b1-2)][GlcNAc(b1-4)]Man(b1-4)GlcNAc(b1-4)GlcNAc; settings: glycan notation: IUPAC condensed, linker removed
How it was run: as §1

[6] = system: Gal(b1-4)GlcNAc(b1-2)[Gal(b1-4)GlcNAc(b1-4)]Man(a1-3)[Gal(b1-4)GlcNAc(b1-2)[Gal(b1-4)GlcNAc(b1-6)]Man(a1-6)]Man(b1-4)GlcNAc(b1-4)GlcNAc; settings: glycan notation: IUPAC condensed, linker removed
How it was run: as §1

[7] = system: Gal(b1-4)GlcNAc(b1-2)[Gal(b1-4)GlcNAc(b1-4)]Man(a1-3)[GlcNAc(b1-4)][Gal(b1-4)GlcNAc(b1-2)Man(a1-6)]Man(b1-4)GlcNAc(b1-4)GlcNAc; settings: glycan notation: IUPAC condensed, linker removed
How it was run: as §1

[8] = system: Gal(b1-4)GlcNAc(b1-3)Gal(b1-4)GlcNAc(b1-3)Gal(b1-4)GlcNAc(b1-2)Man(a1-3)[Gal(b1-4)GlcNAc(b1-3)Gal(b1-4)GlcNAc(b1-3)Gal(b1-4)GlcNAc(b1-2)Man(a1-6)]Man(b1-4)GlcNAc(b1-4)[Fuc(a1-6)]GlcNAc; settings: glycan notation: IUPAC condensed, linker removed
How it was run: as §1

[9] = system: Gal(b1-4)GlcNAc(b1-3)Gal(b1-4)GlcNAc(b1-3)Gal(b1-4)GlcNAc(b1-3)Gal(b1-4)GlcNAc(b1-2)Man(a1-3)[Gal(b1-4)GlcNAc(b1-3)Gal(b1-4)GlcNAc(b1-3)Gal(b1-4)GlcNAc(b1-3)Gal(b1-4)GlcNAc(b1-2)Man(a1-6)]Man(b1-4)GlcNAc(b1-4)[Fuc(a1-6)]GlcNAc; settings: glycan notation: IUPAC condensed, linker removed; mutation: R125K
How it was run: as §1

[10] = system: Gal(b1-4)GlcNAc(b1-3)Gal(b1-4)GlcNAc(b1-3)Gal(b1-4)GlcNAc(b1-3)Gal(b1-4)GlcNAc(b1-3)Gal(b1-4)GlcNAc(b1-2)Man(a1-3)[Gal(b1-4)GlcNAc(b1-3)Gal(b1-4)GlcNAc(b1-3)Gal(b1-4)GlcNAc(b1-3)Gal(b1-4)GlcNAc(b1-3)Gal(b1-4)GlcNAc(b1-2)Man(a1-6)]Man(b1-4)GlcNAc(b1-4)GlcNAc; settings: glycan notation: IUPAC condensed, linker removed
How it was run: as §1

[11] = system: Gal(b1-4)GlcNAc(b1-3)Gal(b1-4)GlcNAc(b1-3)[Gal(b1-4)GlcNAc(b1-3)Gal(b1-4)GlcNAc(b1-6)]GalNAc; settings: glycan notation: IUPAC condensed, linker removed
How it was run: as §1

[12] = system: Gal(b1-4)GlcNAc(b1-3)Gal(b1-4)Glc; settings: glycan notation: IUPAC condensed, linker removed
How it was run: as §1

[13] = system: Gal(b1-4)GlcNAc(b1-3)[GlcNAc(b1-6)]Gal(b1-4)GlcNAc; settings: glycan notation: IUPAC condensed, linker removed
How it was run: as §1

[14] = system: Gal(b1-4)GlcNAc(b1-3)GalNAc; settings: glycan notation: IUPAC condensed, linker removed
How it was run: as §1

[15] = system: Gal(b1-4)GlcNAc(b1-2)[Gal(b1-4)GlcNAc(b1-6)]Man(a1-6)[GlcNAc(b1-4)][Gal(b1-4)GlcNAc(b1-2)Man(a1-3)]Man(b1-4)GlcNAc(b1-4)GlcNAc; settings: glycan notation: IUPAC condensed, linker removed
How it was run: as §1

[16] = system: Gal(b1-4)GlcNAc(b1-6)Gal(b1-4)GlcNAc; settings: glycan notation: IUPAC condensed, linker removed
How it was run: as §1

[17] = system: Gal(b1-4)GlcNAc(b1-3)Gal(b1-4)GlcNAc(b1-3)Gal(b1-4)GlcNAc(b1-2)Man(a1-3)[Gal(b1-4)GlcNAc(b1-3)Gal(b1-4)GlcNAc(b1-3)Gal(b1-4)GlcNAc(b1-2)Man(a1-6)]Man(b1-4)GlcNAc(b1-4)GlcNAc; settings: glycan notation: IUPAC condensed, linker removed
How it was run: as §1

[18] = system: Gal(b1-4)GlcNAc(b1-3)[Gal(b1-4)GlcNAc(b1-6)]Gal(b1-4)GlcNAc; settings: glycan notation: IUPAC condensed, linker removed
How it was run: as §1

[19] = system: Gal(b1-4)GlcNAc(b1-3)Gal(b1-4)[Fuc(a1-3)]GlcNAc(b1-3)Gal(b1-4)[Fuc(a1-3)]GlcNAc; settings: glycan notation: IUPAC condensed, linker removed
How it was run: as §1

[20] = system: Gal(b1-4)GlcNAc(b1-2)Man(a1-6)Man(b1-4)GlcNAc(b1-4)GlcNAc; settings: glycan notation: IUPAC condensed, linker removed
How it was run: as §1

Sequence of CHI3L1 (Homo sapiens), P36222 (P36222 whole entry): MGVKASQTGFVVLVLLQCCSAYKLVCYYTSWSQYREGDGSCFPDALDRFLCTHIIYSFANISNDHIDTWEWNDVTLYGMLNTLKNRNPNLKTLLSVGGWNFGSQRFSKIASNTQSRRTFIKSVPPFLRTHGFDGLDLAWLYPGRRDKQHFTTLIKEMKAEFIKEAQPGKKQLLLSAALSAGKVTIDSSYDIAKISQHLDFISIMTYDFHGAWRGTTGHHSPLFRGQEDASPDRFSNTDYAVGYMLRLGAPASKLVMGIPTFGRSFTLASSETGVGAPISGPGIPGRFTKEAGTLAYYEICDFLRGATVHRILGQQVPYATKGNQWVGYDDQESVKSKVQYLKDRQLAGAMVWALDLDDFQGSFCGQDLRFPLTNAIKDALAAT
Sequence of PILRa (Mus musculus), Q2YSF3 (Q2YSF3 entry or part of it): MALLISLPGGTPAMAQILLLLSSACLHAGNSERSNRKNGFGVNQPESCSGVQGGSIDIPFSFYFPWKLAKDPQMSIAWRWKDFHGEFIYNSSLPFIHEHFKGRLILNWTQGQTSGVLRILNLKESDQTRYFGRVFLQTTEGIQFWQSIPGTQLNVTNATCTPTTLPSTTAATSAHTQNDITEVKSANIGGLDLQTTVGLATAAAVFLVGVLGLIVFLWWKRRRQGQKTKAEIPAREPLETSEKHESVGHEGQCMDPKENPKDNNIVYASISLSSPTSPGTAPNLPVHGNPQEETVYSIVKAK
Sequence of PILRb (Mus musculus), Q2YSF2 (Q2YSF2 entry or part of it): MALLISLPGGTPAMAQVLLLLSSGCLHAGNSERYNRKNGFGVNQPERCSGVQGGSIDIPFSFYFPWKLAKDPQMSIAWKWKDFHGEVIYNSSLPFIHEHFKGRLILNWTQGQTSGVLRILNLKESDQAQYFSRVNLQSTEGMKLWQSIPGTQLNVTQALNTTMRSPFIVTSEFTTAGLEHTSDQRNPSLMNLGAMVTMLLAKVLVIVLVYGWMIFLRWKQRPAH
Sequence of Avaren (Actinomycete K97) (chain, as listed by the source): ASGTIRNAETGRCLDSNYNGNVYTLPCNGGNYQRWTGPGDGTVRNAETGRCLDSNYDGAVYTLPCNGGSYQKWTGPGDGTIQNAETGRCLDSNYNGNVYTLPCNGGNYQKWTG
Sequence of Neurocan (Homo sapiens), O14594 (O14594 other isoform, or with tags, fused parts or gaps): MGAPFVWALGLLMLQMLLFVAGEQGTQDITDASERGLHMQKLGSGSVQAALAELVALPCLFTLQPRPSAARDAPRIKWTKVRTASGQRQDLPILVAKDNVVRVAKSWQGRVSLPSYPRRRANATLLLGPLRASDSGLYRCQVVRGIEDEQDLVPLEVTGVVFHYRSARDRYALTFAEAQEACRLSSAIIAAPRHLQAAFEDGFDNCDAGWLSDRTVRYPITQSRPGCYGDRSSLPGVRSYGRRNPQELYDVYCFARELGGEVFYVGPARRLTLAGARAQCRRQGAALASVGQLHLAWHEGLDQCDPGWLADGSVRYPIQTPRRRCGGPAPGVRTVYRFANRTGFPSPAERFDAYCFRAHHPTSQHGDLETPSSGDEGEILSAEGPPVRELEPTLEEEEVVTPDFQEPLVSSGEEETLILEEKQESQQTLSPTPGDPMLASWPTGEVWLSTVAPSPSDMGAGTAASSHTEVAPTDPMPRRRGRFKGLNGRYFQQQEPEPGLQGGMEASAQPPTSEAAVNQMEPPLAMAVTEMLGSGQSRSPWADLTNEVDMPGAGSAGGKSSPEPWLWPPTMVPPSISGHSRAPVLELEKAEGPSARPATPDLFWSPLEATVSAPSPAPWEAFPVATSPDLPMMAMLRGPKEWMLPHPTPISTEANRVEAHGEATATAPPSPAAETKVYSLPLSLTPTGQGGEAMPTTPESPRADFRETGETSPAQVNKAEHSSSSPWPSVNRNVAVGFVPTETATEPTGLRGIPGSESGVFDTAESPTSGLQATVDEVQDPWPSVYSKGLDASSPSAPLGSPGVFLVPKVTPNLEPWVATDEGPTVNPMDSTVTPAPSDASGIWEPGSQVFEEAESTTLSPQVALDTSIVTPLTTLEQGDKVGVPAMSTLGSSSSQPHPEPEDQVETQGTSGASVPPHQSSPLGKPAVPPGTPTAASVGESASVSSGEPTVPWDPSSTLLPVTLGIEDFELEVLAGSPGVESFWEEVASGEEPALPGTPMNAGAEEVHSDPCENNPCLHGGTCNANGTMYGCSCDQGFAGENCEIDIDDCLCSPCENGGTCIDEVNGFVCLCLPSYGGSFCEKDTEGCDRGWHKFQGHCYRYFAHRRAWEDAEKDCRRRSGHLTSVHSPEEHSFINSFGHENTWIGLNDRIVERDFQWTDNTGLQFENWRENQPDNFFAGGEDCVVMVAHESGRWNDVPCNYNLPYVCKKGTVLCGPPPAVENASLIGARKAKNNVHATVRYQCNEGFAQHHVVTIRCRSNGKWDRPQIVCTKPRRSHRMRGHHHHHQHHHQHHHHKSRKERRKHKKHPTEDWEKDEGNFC
Sequence of Regenerating Gene IV (Homo sapiens), Q9BYZ8 (Q9BYZ8 whole entry, looked up): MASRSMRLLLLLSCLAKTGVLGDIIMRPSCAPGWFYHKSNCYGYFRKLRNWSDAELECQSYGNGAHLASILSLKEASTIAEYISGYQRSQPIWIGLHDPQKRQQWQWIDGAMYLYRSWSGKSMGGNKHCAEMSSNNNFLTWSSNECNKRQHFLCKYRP
Sequence of 6RG (Lolium perenne) (chain, as listed by the source): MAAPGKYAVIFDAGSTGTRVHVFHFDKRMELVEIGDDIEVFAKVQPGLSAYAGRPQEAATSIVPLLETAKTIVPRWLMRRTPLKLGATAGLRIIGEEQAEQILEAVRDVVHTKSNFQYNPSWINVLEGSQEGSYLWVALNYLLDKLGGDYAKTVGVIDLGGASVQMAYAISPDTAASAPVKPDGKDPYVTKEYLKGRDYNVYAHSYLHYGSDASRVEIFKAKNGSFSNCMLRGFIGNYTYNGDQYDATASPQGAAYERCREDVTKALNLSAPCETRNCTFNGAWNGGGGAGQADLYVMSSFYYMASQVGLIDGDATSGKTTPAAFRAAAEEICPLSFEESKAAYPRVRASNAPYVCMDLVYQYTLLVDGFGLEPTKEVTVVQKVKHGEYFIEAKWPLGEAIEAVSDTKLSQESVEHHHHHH
Sequence of wLAT-1A (Homo sapiens), Q01650 (Q01650 whole entry): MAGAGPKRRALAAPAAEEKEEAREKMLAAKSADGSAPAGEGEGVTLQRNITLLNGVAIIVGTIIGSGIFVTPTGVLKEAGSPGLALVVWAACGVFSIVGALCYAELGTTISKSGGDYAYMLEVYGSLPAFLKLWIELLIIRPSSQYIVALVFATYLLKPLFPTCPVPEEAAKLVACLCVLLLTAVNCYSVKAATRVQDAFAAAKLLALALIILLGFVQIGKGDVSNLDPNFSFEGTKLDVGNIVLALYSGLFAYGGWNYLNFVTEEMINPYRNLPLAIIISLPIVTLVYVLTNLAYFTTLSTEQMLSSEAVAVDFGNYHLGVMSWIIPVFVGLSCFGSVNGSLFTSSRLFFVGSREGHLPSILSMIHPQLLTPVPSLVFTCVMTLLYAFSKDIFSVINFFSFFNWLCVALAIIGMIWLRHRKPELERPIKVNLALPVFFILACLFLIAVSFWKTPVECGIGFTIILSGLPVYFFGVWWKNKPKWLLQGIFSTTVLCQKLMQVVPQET
Sequence of Aggrecan (Rattus norvegicus), NP_071526 (chain, as listed by the source): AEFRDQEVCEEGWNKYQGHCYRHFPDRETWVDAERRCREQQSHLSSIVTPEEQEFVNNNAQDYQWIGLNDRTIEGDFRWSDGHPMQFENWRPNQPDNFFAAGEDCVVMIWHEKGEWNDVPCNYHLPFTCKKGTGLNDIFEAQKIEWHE

## MpAFP RI GFP (Marinomonas primoryensis)
[1]
  glycan array binding signal (z-score): 2.61
[2]
  glycan array binding signal (z-score): 5.48
[3]
  glycan array binding signal (z-score): 3.87

## wLAT-1A (Homo sapiens), Q01650
[4]
  glycan array binding signal (z-score): -0.343

## Siglec-8 (Homo sapiens), Q9NYZ4
[5]
  glycan array binding signal (z-score): -0.068
[6]
  glycan array binding signal (z-score): -0.067
[7]; mutation: R125K
  glycan array binding signal (z-score): -0.113
[1]
  glycan array binding signal (z-score): 0.515
[1]; mutation: R125K
  glycan array binding signal (z-score): 2.56
[8]
  glycan array binding signal (z-score): 0.69
[3]; mutation: R125K
  glycan array binding signal (z-score): 0.13
[9]
  glycan array binding signal (z-score): 0.321
[10]
  glycan array binding signal (z-score): 0.483
[11]
  glycan array binding signal (z-score): 0.455
[12]
  glycan array binding signal (z-score): -0.209
[13]; mutation: R125K
  glycan array binding signal (z-score): -0.502

## Regenerating Gene IV (Homo sapiens), Q9BYZ8
[14]
  glycan array binding signal (z-score): 1.48

## PILRa (Mus musculus), Q2YSF3
[15]
  glycan array binding signal (z-score): -0.088
[13]
  glycan array binding signal (z-score): -0.283
[16]
  glycan array binding signal (z-score): -0.231

## Avaren (Actinomycete K97)
[17]
  glycan array binding signal (z-score): -0.051
[11]
  glycan array binding signal (z-score): -0.016

## Aggrecan (Rattus norvegicus), NP_071526
[18]
  glycan array binding signal (z-score): -0.184

## PILRb (Mus musculus), Q2YSF2
[5]
  glycan array binding signal (z-score): -0.5
[18]
  glycan array binding signal (z-score): -0.023

## Neurocan (Homo sapiens), O14594
[12]
  glycan array binding signal (z-score): -0.263
[19]
  glycan array binding signal (z-score): -0.779

## 6RG (Lolium perenne)
[19]
  glycan array binding signal (z-score): -0.329

## CHI3L1 (Homo sapiens), P36222
[20]
  glycan array binding signal (z-score): -0.062
[7]
  glycan array binding signal (z-score): -0.131
[12]
  glycan array binding signal (z-score): -0.106
[16]
  glycan array binding signal (z-score): -0.141
